Experiment in all cases: DAPPL (digital affinity profiling via proximity ligation, sequencing); 10 mM Tris-HCl pH 7.5, 50 mM NaCl, 1 mM DTT, 4% glycerol, room temperature, 30 min; GST-TFs on glutathione beads, 16-mer random dsDNA library, 0.1% formaldehyde crosslink after washing; high values mean tight binding
Common to all, as to settings: protein: recombinant; tags: N-terminal GST; dsDNA, one strand shown

One test addresses T1, ERG (Homo sapiens, UniProt P11308 1-479).
T1 sequence: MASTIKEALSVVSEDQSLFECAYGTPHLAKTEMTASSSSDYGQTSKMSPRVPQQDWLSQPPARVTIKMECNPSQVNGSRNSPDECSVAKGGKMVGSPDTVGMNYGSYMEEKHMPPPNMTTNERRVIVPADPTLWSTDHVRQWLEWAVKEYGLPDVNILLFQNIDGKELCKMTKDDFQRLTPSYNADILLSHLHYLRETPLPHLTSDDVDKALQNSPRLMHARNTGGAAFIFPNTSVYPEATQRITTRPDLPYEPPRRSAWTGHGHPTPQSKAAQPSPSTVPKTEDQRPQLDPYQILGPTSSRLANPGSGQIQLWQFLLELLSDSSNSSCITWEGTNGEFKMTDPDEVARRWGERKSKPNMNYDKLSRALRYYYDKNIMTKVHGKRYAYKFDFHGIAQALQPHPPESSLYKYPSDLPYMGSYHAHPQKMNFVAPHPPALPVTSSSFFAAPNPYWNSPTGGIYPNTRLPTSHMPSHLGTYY
In a few lines: (§1)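 Sequencing on an Illumina NextSeq500 followed washing, crosslinking with 0.1% formaldehyde, proximity ligation (BsaI/T4 ligase, 1 h, 37 °C) and PCR amplification of pools that had been incubated for 30 min at room temperature with 200 nmole of a random double-stranded 16-mer DNA library in Tris/NaCl/DTT/glycerol buffer. Each pool held DNA-barcoded human transcription factors, expressed in yeast as GST fusions and captured on glutathione beads, plus a tag-only sample. Binding signal is a hexamer's read frequency for a factor divided by its frequency in the tag-only sample.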

In another test the target is ELF1 (Homo sapiens, UniProt P32519 1-619). In a few lines:
as §1

For another test, the target named is T2, EHF (Homo sapiens, UniProt Q9NZC4 1-300).
T2 sequence: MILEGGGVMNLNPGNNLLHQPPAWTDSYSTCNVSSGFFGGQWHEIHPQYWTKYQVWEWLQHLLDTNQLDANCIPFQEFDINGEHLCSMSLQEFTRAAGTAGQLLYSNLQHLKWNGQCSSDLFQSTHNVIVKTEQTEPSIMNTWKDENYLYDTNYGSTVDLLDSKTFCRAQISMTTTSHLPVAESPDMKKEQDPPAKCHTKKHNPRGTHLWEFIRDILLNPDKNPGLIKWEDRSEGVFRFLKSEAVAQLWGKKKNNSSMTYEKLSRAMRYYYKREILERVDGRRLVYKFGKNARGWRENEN
The method in brief:
as §1

For the next test, the target named is ETV5 (Homo sapiens, UniProt P41161 1-510). The method in brief: as §1
The target in another test is T3, ELF3 (Homo sapiens, UniProt P78545 1-371).
T3 sequence: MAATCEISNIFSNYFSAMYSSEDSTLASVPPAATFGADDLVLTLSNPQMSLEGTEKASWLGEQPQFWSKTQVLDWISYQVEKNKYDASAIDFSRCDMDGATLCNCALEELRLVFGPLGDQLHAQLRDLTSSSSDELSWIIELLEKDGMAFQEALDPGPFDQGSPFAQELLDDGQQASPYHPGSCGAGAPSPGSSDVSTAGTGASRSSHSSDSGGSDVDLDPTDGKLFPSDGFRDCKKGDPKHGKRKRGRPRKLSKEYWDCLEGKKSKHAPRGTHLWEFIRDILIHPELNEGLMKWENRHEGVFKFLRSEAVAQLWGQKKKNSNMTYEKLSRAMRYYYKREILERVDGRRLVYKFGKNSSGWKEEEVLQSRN
In a few lines:
as §1

The target of another test is ETV1 (Homo sapiens, UniProt P50549 1-477). In a few lines: as §1
The next test addresses T4, ETV7 (Homo sapiens, UniProt Q9Y603 1-341).
T4 sequence: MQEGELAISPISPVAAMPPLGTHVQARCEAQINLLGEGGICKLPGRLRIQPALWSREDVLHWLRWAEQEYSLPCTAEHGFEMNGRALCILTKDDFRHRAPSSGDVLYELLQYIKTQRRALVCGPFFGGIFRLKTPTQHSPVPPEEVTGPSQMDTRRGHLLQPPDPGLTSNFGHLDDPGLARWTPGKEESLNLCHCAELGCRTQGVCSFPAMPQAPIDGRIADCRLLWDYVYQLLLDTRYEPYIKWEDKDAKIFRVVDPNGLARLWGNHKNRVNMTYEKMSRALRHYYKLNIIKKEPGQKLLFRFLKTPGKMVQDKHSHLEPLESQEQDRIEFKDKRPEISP
The method in brief:
as §1

The next test addresses T5, ETV3 (Homo sapiens, UniProt P41162-2 1-143).
T5 sequence: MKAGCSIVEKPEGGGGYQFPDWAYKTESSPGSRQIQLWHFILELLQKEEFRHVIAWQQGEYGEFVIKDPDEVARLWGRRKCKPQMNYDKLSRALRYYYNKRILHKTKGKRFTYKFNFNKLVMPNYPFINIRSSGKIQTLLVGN
The method in brief:
as §1

A further test addresses ETV6 (Homo sapiens, UniProt P41212 1-452). In a few lines: as §1
The next test has as its target SPIB (Homo sapiens, UniProt Q01892 1-262). The method in brief: as §1
In another test the target is T6, ELK3 (Homo sapiens, UniProt P41970 1-407).
T6 sequence: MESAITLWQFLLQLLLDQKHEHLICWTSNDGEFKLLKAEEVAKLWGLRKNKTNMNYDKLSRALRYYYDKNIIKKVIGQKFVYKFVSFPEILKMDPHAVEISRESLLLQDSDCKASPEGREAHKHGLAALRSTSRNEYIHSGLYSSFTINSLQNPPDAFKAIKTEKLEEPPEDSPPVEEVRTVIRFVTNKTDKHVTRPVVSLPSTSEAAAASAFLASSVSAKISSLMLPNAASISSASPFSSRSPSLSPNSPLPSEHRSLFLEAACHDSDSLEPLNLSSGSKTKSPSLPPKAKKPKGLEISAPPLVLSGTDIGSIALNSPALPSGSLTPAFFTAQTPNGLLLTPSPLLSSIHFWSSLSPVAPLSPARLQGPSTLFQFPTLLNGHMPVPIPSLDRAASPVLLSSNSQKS
The method in brief:
as §1

The target of a further test is ELF4 (Homo sapiens, UniProt Q99607 1-663). In a few lines: as §1
Another test addresses T7, ERF (Homo sapiens, UniProt P50548 1-548).
T7 sequence: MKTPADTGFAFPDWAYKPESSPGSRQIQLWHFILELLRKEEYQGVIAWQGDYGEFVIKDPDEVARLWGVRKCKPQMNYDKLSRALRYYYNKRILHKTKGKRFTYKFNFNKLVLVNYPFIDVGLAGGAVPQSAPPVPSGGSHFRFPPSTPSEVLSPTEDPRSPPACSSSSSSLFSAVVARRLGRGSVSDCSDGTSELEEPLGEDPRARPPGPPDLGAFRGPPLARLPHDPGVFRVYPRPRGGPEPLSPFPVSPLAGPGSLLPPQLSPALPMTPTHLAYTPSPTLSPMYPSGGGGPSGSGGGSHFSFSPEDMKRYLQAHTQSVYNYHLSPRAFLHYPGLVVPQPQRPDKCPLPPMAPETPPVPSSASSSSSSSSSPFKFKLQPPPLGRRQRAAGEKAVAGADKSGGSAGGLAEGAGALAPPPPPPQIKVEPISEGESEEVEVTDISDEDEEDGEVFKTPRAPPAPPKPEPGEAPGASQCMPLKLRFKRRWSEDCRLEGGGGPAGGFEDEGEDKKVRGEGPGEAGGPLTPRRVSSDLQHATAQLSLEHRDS
The method in brief:
as §1

The target in another test is T8, ETS2 (Homo sapiens, UniProt P15036 1-469).
T8 sequence: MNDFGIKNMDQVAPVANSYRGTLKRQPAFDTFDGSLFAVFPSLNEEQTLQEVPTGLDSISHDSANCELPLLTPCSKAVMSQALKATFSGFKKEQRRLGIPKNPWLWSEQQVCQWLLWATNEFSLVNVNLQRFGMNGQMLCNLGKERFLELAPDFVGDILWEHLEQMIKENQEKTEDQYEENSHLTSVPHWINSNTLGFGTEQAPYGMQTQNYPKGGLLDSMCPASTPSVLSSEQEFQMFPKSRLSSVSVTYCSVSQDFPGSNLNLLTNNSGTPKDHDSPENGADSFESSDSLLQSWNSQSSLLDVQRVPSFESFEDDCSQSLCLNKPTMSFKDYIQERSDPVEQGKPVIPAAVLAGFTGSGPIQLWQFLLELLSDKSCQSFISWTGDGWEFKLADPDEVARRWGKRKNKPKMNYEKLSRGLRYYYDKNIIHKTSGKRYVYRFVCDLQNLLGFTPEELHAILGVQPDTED
In a few lines: as §1

Sequence of ELF1 (P32519 whole entry): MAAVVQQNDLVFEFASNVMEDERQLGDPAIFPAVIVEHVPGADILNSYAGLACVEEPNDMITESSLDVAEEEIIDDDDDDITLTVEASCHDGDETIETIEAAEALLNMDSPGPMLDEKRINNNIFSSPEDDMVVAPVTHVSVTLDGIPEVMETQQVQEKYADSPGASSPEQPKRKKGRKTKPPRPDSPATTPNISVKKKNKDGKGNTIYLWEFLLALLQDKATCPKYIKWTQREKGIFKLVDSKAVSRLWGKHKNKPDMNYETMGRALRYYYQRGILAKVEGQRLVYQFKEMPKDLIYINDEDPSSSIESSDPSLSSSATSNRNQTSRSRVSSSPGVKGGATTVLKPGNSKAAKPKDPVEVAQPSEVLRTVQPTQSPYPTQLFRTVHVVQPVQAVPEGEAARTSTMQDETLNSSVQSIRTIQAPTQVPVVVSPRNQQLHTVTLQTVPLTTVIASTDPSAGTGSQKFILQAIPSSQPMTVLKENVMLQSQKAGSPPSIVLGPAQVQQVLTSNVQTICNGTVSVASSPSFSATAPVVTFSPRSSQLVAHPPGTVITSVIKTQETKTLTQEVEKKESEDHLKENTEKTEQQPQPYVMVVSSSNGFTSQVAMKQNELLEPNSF
Sequence of ETV5 (P41161 whole entry): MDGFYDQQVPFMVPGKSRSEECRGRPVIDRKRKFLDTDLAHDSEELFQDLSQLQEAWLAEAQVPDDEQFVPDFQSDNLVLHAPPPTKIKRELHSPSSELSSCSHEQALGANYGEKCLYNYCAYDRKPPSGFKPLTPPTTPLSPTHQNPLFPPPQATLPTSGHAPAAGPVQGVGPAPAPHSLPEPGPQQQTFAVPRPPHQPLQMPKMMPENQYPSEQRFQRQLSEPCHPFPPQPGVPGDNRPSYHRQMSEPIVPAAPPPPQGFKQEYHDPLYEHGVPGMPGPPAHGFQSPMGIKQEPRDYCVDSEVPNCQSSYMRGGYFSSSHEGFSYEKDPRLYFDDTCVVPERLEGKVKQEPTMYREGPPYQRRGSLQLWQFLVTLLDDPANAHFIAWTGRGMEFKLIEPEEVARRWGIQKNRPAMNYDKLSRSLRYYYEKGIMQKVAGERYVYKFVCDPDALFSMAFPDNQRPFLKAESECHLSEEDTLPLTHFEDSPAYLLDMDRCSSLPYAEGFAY
Sequence of ETV6 (P41212 whole entry): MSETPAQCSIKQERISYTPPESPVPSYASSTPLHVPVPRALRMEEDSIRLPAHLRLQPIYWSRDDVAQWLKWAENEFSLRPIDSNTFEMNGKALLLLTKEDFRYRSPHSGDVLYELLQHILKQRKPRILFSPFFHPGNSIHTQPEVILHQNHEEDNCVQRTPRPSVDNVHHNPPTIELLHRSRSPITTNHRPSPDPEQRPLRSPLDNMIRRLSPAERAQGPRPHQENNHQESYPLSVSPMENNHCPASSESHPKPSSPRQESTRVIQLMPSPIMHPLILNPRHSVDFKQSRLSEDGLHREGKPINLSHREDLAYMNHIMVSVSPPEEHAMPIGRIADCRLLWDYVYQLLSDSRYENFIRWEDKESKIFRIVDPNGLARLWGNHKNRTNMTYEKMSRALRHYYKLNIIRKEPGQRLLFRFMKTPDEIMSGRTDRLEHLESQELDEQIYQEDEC
Sequence of SPIB (Q01892 whole entry): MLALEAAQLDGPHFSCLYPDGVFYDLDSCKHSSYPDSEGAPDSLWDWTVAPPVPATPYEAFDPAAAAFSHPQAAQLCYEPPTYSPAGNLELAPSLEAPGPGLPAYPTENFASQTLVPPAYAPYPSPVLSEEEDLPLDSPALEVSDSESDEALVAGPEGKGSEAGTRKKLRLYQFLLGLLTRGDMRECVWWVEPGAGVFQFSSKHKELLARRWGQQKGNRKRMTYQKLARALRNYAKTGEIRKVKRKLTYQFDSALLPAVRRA
Sequence of ETV1 (P50549 whole entry): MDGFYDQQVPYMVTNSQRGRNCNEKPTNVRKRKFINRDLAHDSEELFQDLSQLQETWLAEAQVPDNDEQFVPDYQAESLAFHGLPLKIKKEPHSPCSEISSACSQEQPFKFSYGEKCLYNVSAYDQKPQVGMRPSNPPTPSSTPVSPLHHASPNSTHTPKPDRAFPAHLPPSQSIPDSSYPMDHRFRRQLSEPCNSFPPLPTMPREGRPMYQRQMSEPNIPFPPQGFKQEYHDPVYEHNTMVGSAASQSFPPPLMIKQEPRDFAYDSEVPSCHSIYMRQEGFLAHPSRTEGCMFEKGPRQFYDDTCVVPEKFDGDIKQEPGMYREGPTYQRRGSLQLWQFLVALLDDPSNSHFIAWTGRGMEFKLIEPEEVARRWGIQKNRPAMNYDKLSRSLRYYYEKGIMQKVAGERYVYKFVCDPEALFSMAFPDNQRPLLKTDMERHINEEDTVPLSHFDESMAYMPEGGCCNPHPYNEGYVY
Sequence of ELF4 (Q99607 whole entry): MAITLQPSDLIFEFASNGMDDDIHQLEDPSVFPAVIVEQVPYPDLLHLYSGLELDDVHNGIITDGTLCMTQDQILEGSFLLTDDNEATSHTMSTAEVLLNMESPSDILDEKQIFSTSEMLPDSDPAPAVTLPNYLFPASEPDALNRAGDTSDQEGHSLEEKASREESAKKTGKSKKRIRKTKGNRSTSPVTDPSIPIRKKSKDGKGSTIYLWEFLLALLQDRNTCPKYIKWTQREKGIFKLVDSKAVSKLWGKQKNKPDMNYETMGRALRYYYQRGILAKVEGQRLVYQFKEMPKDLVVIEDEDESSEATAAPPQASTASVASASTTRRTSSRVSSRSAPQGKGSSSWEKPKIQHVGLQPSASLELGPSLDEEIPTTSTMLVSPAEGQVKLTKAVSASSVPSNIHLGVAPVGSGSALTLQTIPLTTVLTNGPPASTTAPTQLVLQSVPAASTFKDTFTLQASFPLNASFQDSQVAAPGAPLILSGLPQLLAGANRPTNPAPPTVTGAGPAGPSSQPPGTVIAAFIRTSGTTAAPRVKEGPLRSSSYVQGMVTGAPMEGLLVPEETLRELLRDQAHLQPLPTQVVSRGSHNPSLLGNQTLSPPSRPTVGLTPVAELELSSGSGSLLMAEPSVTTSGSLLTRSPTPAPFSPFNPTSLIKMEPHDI

As to GAAACC, the binding signal in the test with ERG is 1.05 fold enrichment (6-mer frequency, TF over GST control); with ELF1, 1.04 fold enrichment (6-mer frequency, TF over GST control); with EHF it was 1.04 fold enrichment (6-mer frequency, TF over GST control); with ETV5 it was 1.05 fold enrichment (6-mer frequency, TF over GST control); with ELF3, 1.03 fold enrichment (6-mer frequency, TF over GST control); with ETV1, 1.02 fold enrichment (6-mer frequency, TF over GST control). The binding signal was 1.04 fold enrichment (6-mer frequency, TF over GST control) with ETV7; 1.02 fold enrichment (6-mer frequency, TF over GST control) in the test with ETV3; 1.08 fold enrichment (6-mer frequency, TF over GST control) in the test with ETV6.
Turning to CCACCG, the binding signal was 1.03 fold enrichment (6-mer frequency, TF over GST control) with ERG; 1.01 fold enrichment (6-mer frequency, TF over GST control) in the test with ELF1; 1.07 fold enrichment (6-mer frequency, TF over GST control) with EHF; 1.09 fold enrichment (6-mer frequency, TF over GST control) in the test with SPIB; 1.06 fold enrichment (6-mer frequency, TF over GST control) in the test with ELK3; 1 fold enrichment (6-mer frequency, TF over GST control) with ETV5. Further, the binding signal with ELF4 was 1.11 fold enrichment (6-mer frequency, TF over GST control); with ERF it was 1.2 fold enrichment (6-mer frequency, TF over GST control); with ETS2, 1.02 fold enrichment (6-mer frequency, TF over GST control); with ETV7 it was 1.06 fold enrichment (6-mer frequency, TF over GST control); in the test with ETV3 it was 1.04 fold enrichment (6-mer frequency, TF over GST control); in the test with ETV6, 1.06 fold enrichment (6-mer frequency, TF over GST control).

The values above are taken from article PMC7862700, “An all-to-all approach to the identification of sequence-specific readers for epigenetic DNA modifications on cytosine”.
